# Assay outcomes from PubChem BioAssay.
# Only some compounds are listed: those with a hit (about 2.3% of all), similar ones and a draw of the others.
# UHRF1 MBD2 ctr – human UHRF1 methylated DNA binding inhibitors; inhibition, % at 4.4 µM; Q96T88; UHRF1 binding to methylated oligo, TR-FRET; 0.75% of 370,000 active; AID 687016; in the data active means inhibition above about 21%;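 further: UHRF1 SRA domain binding a hemimethylated CpG hairpin DNA probe; 0% = median of test compound wells and 100% = reference inhibitor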
# PLCb3 inh – blocks human PLC-beta3 enzyme activity; inhibition, % at 12.2 µM; Q01970; 0.18% of 370,000 active; Purified PLC-beta3, fluorogenic substrate, fluorescence; in the data active means inhibition above about 11%;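 further: 0% = median of compound wells on plate and 100% = full blocker control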
# PLC-gamma1 inh – inhibitors of human phospholipase C gamma1. 0.84% of 370,000 active. purified PLC-gamma1, fluorogenic substrate, fluorescence. inhibition, % at 12.2 µM. P19174. AID 720700; in the data active means inhibition above about 9.5%
# LEDGF integ inh – blocks HIV-1 LEDGF/p75-dependent DNA integration; TR-FRET IN-LEDGF/p75 DNA integration, Eu/Cy5; inhibition, % at 3.7 µM; 0.64% of 370,000 active; AID 743269;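 active means inhibition above the screen-wide mean plus 3 SD, cut at about 13% in these data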;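 further: signal is the Cy5 over europium emission ratio at 671 and 618 nm; 0% = plate median of compound wells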
# MBD2 inh – blocks human MBD2 binding to methylated DNA. Q9UBB5. TR-FRET, MBD2 binding to methylated oligonucleotide. inhibition, % at 4.4 µM. 0.31% of 370,000 active; in the data active means inhibition above about 13%
# Numbers without * were called inactive; i = inactive.
SMILES,UHRF1 MBD2 ctr,PLCb3 inh,PLC-gamma1 inh,LEDGF integ inh,MBD2 inh
O=C(CSc1nnc(COc2ccc(Cl)cc2)n1Cc1ccco1)Nc1ccc2c(c1)OCO2,2,2,2,1,-3
O=C1NC(=O)C(CC(=O)N(Cc2cccs2)C2(C(=O)NC3CCCC3)CCCCC2)N1 (configuration not stated),23*,1,2,3,5
C=CCOC(=O)N1CCN(C(=O)c2ccc3nc(C)n(C4CCCC4)c3c2)CC1,2,7,6,4,-3
CCC/C(=C1/c2ccccc2C(=O)N1c1ccccc1)c1c(C)noc1C,-3,-5,0,-3,1
CCCCOc1ccc(Nc2cc(Cl)ccc2C(=O)O)cn1,22*,-17,-4,-3,12
COCCCNC(=O)C1CCN(S(=O)(=O)c2ccc3[nH]c(=O)oc3c2)CC1,-2,4,6,6,-2
CCOC(=O)c1ccc(N2N=C(C)/C(=C/C=C/c3ccco3)C2=O)cc1,-4,1,0,10,-4
O=C(Nc1nc2ncccn2c1-c1ccc(C(F)(F)F)cc1)c1ccccc1,2,-201,-142,2,0
Cc1cc(C)c2c(c1)NC(C(=O)O)C1CC=CC21 (configuration not stated),39*,-48,-33,31*,16*
COc1ccc(C2SCC(=O)N2c2ccccc2)cc1 (configuration not stated),22*,-5,0,-1,11
CCCCCCCCN1C(=O)[C@@H](CC(=O)NCCCOC)C[C@@]2(C(=O)OC)C1=C[C@H](COCc1ccccc1)O[C@@H]2C,0,-4,2,-3,2
OC(c1ccccc1)C(O)c1ccccc1 (configuration not stated),3,11*,6,2,0
COc1ccc(OC)c(S(=O)(=O)N2CCC(C(=O)NCc3cccs3)CC2)c1,2,1,2,2,-1
CCCCn1nnnc1C(c1ccccc1)N1CCN(c2ccc(C)cc2)CC1 (configuration not stated),17,11*,-2,2,4
CC(C)CN1CN2Cc3ccccc3C2CS1(=O)=O (configuration not stated),-1,-14,-6,-2,4
CC1=NN(c2ccc(C(=O)O)c(N)c2)C(=O)C1,28*,-6,6,31*,1
COc1cc(/C=N/NC(=O)c2nnn(-c3nonc3N)c2C(C)C)ccc1OCc1ccc(F)cc1,21*,-28,-14,3,10
Cc1ccccc1OCC(=O)N(Cc1cccs1)C1CCS(=O)(=O)C1 (configuration not stated),-1,1,1,-3,2
O=C(c1nc(SCc2ccc([N+](=O)[O-])cc2)n2ccccc12)C(F)(F)F,24*,-3,2,0,1
CCN(c1ccccc1)S(=O)(=O)c1cc(C(=O)OCC(=O)c2c(N)n(C)c(=O)n(C)c2=O)ccc1C,32*,-5,5,1,12
CCOC(=O)[C@@]12CCCC=C1N(CCc1ccc(Cl)cc1)C(=O)[C@H]2CC(=O)N1CCCC1,2,-2,-2,0,2
O=C(CC1C(=O)NCCN1Cc1c(F)cccc1Cl)NCCc1ccccn1 (configuration not stated),26*,2,-2,-1,4
COC(=O)[C@]12C[C@H](CC(=O)N3CCN(C(=O)C4CC4)CC3)C(=O)N(CCc3ccc(OC)c(OC)c3)C1=C[C@H](COCc1ccccc1)O[C@@H]2C,0,0,0,2,-4
CCSc1nnc(CNc2ccc(C)cc2)n1C,24*,-4,5,0,11
O=C(OCn1nnc2ccccc2c1=O)c1cccc(S(=O)(=O)N2CCOCC2)c1,0,-2,4,2,1
SMILES,UHRF1 MBD2 ctr,PLCb3 inh,PLC-gamma1 inh,LEDGF integ inh,MBD2 inh
CN1CCN(c2nc(-c3ccc(C(C)(C)C)cc3)nc3ccccc23)CC1,22*,0,-1,1,9
O=C(Nc1ccc(Cl)c(S(=O)(=O)N2CCOCC2)c1)c1cc2ccccc2oc1=O,-1,2,0,-4,-4
O=C(CN1C2=NCCCN2c2ccccc21)c1cccc(Br)c1,2,-4,0,-2,3
CCOC(=O)[C@]12CCCCC/C=C\1N(CCc1ccc(Cl)cc1)C(=O)[C@H]2CC(=O)N1CCN(C(=O)c2ccco2)CC1,1,-1,1,-1,0
COc1ccccc1CCc1nnc(CCC(=O)NCCOc2cccnc2)o1,25*,2,-1,3,4
O=C(c1cc2ncc(CCCl)cn2n1)N1CCCCCC1,2,-18,-12,-5,2
COCC#Cc1ccc(CC[C@H]2O[C@H]3CC[C@H](CO)O[C@H]3C[C@H]2n2cc(C(C)(C)O)nn2)cc1,2,2,0,-1,-4
O=C(COc1ccc(OCc2ccccc2)cc1)NN=C1CCCC1,34*,1,4,5,13
C#CCN1C(=O)[C@@](O)(c2cccn2C)c2cc(F)ccc21,14,0,7,6,2
Fc1ccc(Cn2nnnc2CN2CCN(C3CCCCC3)CC2)cc1,48*,0,0,0,-4
COc1ccc(Cc2c(C(C)(C)C)nc3ccc(C)cn23)c(C)c1,24*,-47,-32,3,9
COC(=O)[C@H]1C[C@@]2(c3ccccc3)c3ccccc3N(S(=O)(=O)c3ccccc3)[C@H]2N1,6,4,5,1,-1
COc1ccc(C2C(C(=O)N3CCN(C=O)CC3)CC(=O)N2c2ccc(OC)cc2)cc1 (configuration not stated),1,1,-2,-2,-3
N#C/C(=C\c1ccncc1)c1nc2ccccc2c(=O)[nH]1,44*,-60,-60,1,-1
Oc1ccccc1Oc1ncc(Br)c(Cl)n1,22*,-7,-1,1,8
COC(=O)[C@]12C[C@H](CC(=O)N3CCN(C(=O)C4CC4)CC3)C(=O)N(CCC3=CCCCC3)C1=C[C@H](C1CCCC1)O[C@@H]2C,0,-4,-2,-4,7
COc1cc(-c2nnc(SCc3cc(=O)oc4cc(O)c(O)cc34)o2)cc(OC)c1OC,52*,-210,-157,78*,29*
COc1ccc2nc(NC(=O)CN3C(=O)NC4(CCCCC4)C3=O)sc2c1,-2,-3,0,0,-3
Cc1ccc(Cn2nnc3c(=O)[nH]c(C4CCN(C(=O)Cc5cccs5)CC4)nc32)cc1,2,4,6,-1,-4
O=c1cc(-c2ccc(O)c(O)c2)oc2cc(O)c([C@@H]3O[C@H](CO)[C@@H](O)[C@H](O)[C@H]3O)c(O)c12,-4,0,-3,57*,-4
CC(=O)NN1C(=O)c2ccccc2NC1c1ccccc1F (configuration not stated),63*,i,-374,-4,2
